# Data published in PubChem BioAssay (NCATS).
# Where “and” joins values, the source holds several entries; their conditions need not be identical. Identical values can stand only once. Records with an inconclusive call do not appear. A call without a number means that no potency is given here. A structure can be active in one record and inactive in another. Calls of active or inactive are those of the source. Calls come from the whole dose curve; as a rule, active = well fitted inhibition curve with a large enough effect; inconclusive = small, poorly fitted or top-dose-only effect; inactive = no such curve, though single readings can be large or run the other way.
# Test: NS1 protein of Zika virus - qHTS assay to identify small molecule inhibitors in human HEK 293 cells (AID 1347053); note: nearly all actives have a fitted effect of over 55% in size
# Conditions: HEK293 ZIKV MR766 infection, NS1 TR-FRET, 24 h; series mostly up to 46.1 µM
# Excerpt: National Center for Advancing Translational Sciences [NCATS]
# Johns Hopkins University School of Medicine
# The non-structural 1 (NS1) protein of zika virus is known to associate with the viral replication complex. This cell-based TR-FRET ZIKV NS-1 assay measures the increased NS-1 protein in human HEK 293 cells after a 24-hour Zika virus infection by a TR-FRET assay readout. A decrease in the Time-resolved fluorescence energy transfer (TR-FRET) signal in this assay by small molecule treatment indicates an inhibitory effect of the small molecule on the expression of Zika virus NS1 correlating with Zika virus replication.
# HEK 293 cells were cultured in EMEM (ATCC, Cat. # 30-2003) medium with 10% fetal bovine serum (GE healthcare Life Sciences, Cat. # SH30071.03), and 1% Pen/Strep (Gibco, Cat. # 15140-122). Cells were seeded in the assay plate and incubated at 37 C with 5% CO2 for 20 hours. Compounds were added to cells and incubated for one hour before addition of ZIKV MR766 strain solution to cells (MOI = 0.5). After an incubation at 37 C for 24 hours, the reagent mixture of TR-FRET ZIKV NS1 assay using two anti-ZIKV NS1 antibodies was added to assay plates. The TR-FRET signals in assay plates were measured using an Envision plate reader (PerkinElmer). Data were normalized by using the cell-containing wells without ZIKV as a negative control (0% NS-1) and wells containing ZIKV infected cells as a positive control (100% NS-1 level).
# Potency is the fitted concentration of half-maximal effect.
row,Compound,Potency
1,CN(C)CCC=C1c2ccccc2C=Cc2ccccc21,inactive
2,CC12CC3CC(C)(C1)CC(N)(C3)C2,inactive
3,CC(C(=O)O)c1cccc(C(=O)c2ccccc2)c1 (stereo not given),inactive
4,O=C1Cc2cc(CCN3CCN(c4nsc5ccccc45)CC3)c(Cl)cc2N1,inactive
5,OCCN1CCN(CCCN2c3ccccc3Sc3ccc(C(F)(F)F)cc32)CC1,16.6 µM (active) and inactive
6,CN(C)c1nc(N(C)C)nc(N(C)C)n1,inactive
7,Cc1cn([C@H]2C=C[C@@H](CO)O2)c(=O)[nH]c1=O,inactive
8,COc1nc(C)nc(Cl)c1NC1=NCCN1,inactive
9,O=C1c2c(O)ccc(O)c2C(=O)c2c(NCCNCCO)ccc(NCCNCCO)c21,0.833 µM (active)
10,CC(C)C(=O)Nc1ccc([N+](=O)[O-])c(C(F)(F)F)c1,inactive
11,Cc1ccc(-c2cc(C(F)(F)F)nn2-c2ccc(S(N)(=O)=O)cc2)cc1,inactive
12,Cc1cc(C(C)(C)C)c(O)c(C)c1CC1=NCCN1,inactive
13,Nc1ccn([C@H]2CC[C@@H](CO)O2)c(=O)n1,inactive
14,CCOC(=O)c1ncn2c1CN(C)C(=O)c1cc(F)ccc1-2,inactive
15,O=C(c1ccc(OCCN2CCCCC2)cc1)c1c(-c2ccc(O)cc2)sc2cc(O)ccc12,inactive
16,CN(C)CCOC(c1ccccc1)c1ccccc1,inactive
17,COC(=O)Nc1nc2ccc(C(=O)c3cccs3)cc2[nH]1,235 nM (active) and inactive
18,Cc1cn([C@H]2C[C@H](N=[N+]=[N-])[C@@H](CO)O2)c(=O)[nH]c1=O,inactive
19,CN(CCOc1ccc(NS(C)(=O)=O)cc1)CCc1ccc(NS(C)(=O)=O)cc1,inactive
20,Clc1ccc2c(c1)C(N1CCNCC1)=Nc1ccccc1O2,inactive

row,Compound,Potency
1,CN1C2CCC1CC(OC(=O)C(CO)c1ccccc1)C2 (stereo not given),inactive
2,CNCCCC12CCC(c3ccccc31)c1ccccc12,20.9 µM (active)
3,COc1cc2nc(N3CCN(C(=O)c4ccco4)CC3)nc(N)c2cc1OC,9.35 µM (active)
4,NS(=O)(=O)c1cc2c(cc1Cl)NCNS2(=O)=O,inactive
5,NC(=O)OCC(COC(N)=O)c1ccccc1,inactive
6,Cn1c(=O)c2c(ncn2C)n(C)c1=O,inactive
7,CN1CCN(CCCN2c3ccccc3Sc3ccc(Cl)cc32)CC1,23.5 µM (active) and inactive
8,CN1CCN(C2=Nc3cc(Cl)ccc3Nc3ccccc32)CC1,inactive
9,O=c1c(-c2ccc(O)cc2)coc2cc(O)cc(O)c12,inactive
10,C[C@@H]1CC(=O)NN=C1c1ccc(NN=C(C#N)C#N)cc1,inactive and 14.8 µM (active)
11,CCN1CCCC1CNC(=O)c1cc(S(=O)(=O)CC)c(N)cc1OC (stereo not given),inactive
12,NCCc1cnc[nH]1,inactive
13,CC(COc1ccccc1)N(CCCl)Cc1ccccc1 (stereo not given),inactive
14,CN1C(C(=O)Nc2ccccn2)=C(O)c2ccccc2S1(=O)=O,inactive
15,COc1cc2nc(N3CCN(C(=O)C4COc5ccccc5O4)CC3)nc(N)c2cc1OC (stereo not given),inactive
16,COc1ccc2c(c1)c(CC(=O)O)c(C)n2C(=O)c1ccc(Cl)cc1,inactive
17,C[C@H]1c2cccc(O)c2C(O)=C2C(=O)[C@]3(O)C(O)=C(C(N)=O)C(=O)[C@@H](N(C)C)[C@@H]3[C@@H](O)[C@@H]21,inactive
18,Clc1ccccc1C(c1ccccc1)(c1ccccc1)n1ccnc1,inactive
19,Cn1cnc2c1c(=O)[nH]c(=O)n2C,inactive
20,OCCN(CCO)c1nc(N2CCCCC2)c2nc(N(CCO)CCO)nc(N3CCCCC3)c2n1,inactive
